Source: PubChem BioAssay (Broad Institute)
Only a sample is shown.
aSyn 5UTR act – Activators via SNCA 5'UTR binding, MLPCN; 7.1% of 300,000 active; alpha-synuclein 5'UTR reporter, activators screen; activity score, % (tested at 7.5 µM), hits read low; in the data active means activity score below about -60%
The depositor's hits bear a star.

SMILES	aSyn 5UTR act
O=C(NCCSCc1ccco1)Nc1ccc(Cl)cc1	-134*
COc1ccc(NC(=O)c2scc(S(=O)(=O)C(C)C)c2N)cc1	-193*
Cc1cc(NC(=O)c2ccccc2F)ncc1NC(=O)c1cccs1	-63*
CCCCCOc1ccc(CSc2ncn[nH]2)cc1	-87*
Cc1c(OCC(=O)OC(C)(C)C)ccc2c3c(c(=O)oc12)CCC3	-62*
Cc1ccc(-c2csc(NC(CO)c3nc4ccccc4n3CCOCCO)n2)cc1 (stereo not drawn)	-71*
CCc1cc(C(=O)NNC(=S)Nc2ccccc2C)cs1	-147*
O=C(Nc1cccc([N+](=O)[O-])c1)Nc1ccc2c(c1)CCC2	-105*
O=C(COc1ccc(Cl)cc1Cl)NCc1ccco1	-64*
COc1cccc(/C=C2\CCC(C3CCCC3)C2=O)c1OC (stereo not drawn)	-163*
CC(C)C[C@H]1CN=C(Nc2ccccc2)N1CCCC1CCCCC1	-69*
Cn1c(=NC(=O)c2ccccc2[N+](=O)[O-])sc2cccc(F)c21	-110*
Oc1ccccc1C1=Nc2nc3ccccc3n2C(c2ccccc2)C1 (stereo not drawn)	-214*
c1ccc(-c2ccc3c(n2)CCCO3)cc1	-113*
CCOC(=O)c1cnc2c(OC)cccc2c1N1CCN(c2ccccc2OC)CC1	62
CC(C)(C)c1ccc(C(=O)NC(=S)Nn2cnnc2)cc1	-76*
Nc1ccccc1N=Cc1ccc(-c2cccc(Cl)c2)o1	-145*
C#CCOCCOCCOCCNc1nc(N2CCN(C(=O)CCCCCCCCCCNC(=O)[C@H](CO)n3cc(CCCSC)nn3)CC2)nc(N2CCN(C(=O)CCCCCCCCCCNC(=O)[C@H](CCCCN)n3cc(C[C@@H](C)CC)nn3)CC2)n1	110
C(=C\c1ccc2ccccc2n1)/c1ccccc1	67
COc1ccccc1NS(=O)(=O)c1cccc(C(=O)NC2CCN(Cc3ccccc3)CC2)c1	83
COc1ccc(C(=O)CSc2nccn2C)cc1	-80*
COc1ccc(-c2cc(CS(=O)(=O)c3ccccc3)on2)cc1	-158*
N#Cc1cnc2sc3ccccc3n2c1=N	-68*
O=C(/C=C/c1cccnc1)c1ccc(NC(=O)c2cccc(Br)c2)cc1	-103*
Cn1cnc2cc(NCc3ccc(Cl)cc3)ccc21	-101*
SMILES	aSyn 5UTR act
Oc1ccc(N=Nc2c(O)ccc3ccccc23)cc1	-98*
CC(=O)Nc1cccc(-c2csc(Nc3cc(C)ccn3)n2)c1	-63*
Cc1ccc(C(=O)c2cc3ccccc3o2)cc1	-170*
O=C(N/N=C/c1cn(-c2ccccc2)nc1-c1cccs1)c1ccc(Cl)cc1	-66*
NC(=O)C(C(=O)/C=C/c1ccc(Cl)cc1)=C1SCCS1	-114*
Cc1ccc(OCCNC(=O)c2ccc3c(c2)OCO3)cc1	-62*
Cc1ccc(NC(=O)CN2CCCCCC2)c(Br)c1	-204*
CC1(C)OC(=CC=Nc2ccc(Cl)cc2)OC1(C)C	103
CC(=O)c1ccc2c3c(cccc13)C(=O)N(CCc1ccccc1)C2=O	-138*
O=C(Nc1ccccn1)c1ccc(S(=O)(=O)N2CCCCC2)cc1	-121*
CCOC(=O)c1ccc(-c2nnc(-c3ccc(Cl)cc3Cl)o2)cc1	-207*
C(=N\C(/N=C/c1ccco1)c1ccco1)/c1ccco1	-68*
Clc1ccc(-c2nc(C3CCCCC3)no2)cc1	-160*
C=CCn1cnc2c(nnn2-c2ccc(C)c(C)c2)c1=O	-122*
CC1CCN(c2ccc(NC(=O)c3cccnc3Cl)cc2)CC1	-69*
COc1cccc(NC(=O)c2ccc(CN3CCc4ccccc4C3)cc2)c1	-104*
COc1ccc2nc(N3CCCC3)c(C#N)cc2c1	-105*
Cc1noc(C(=O)Nc2ccc(F)c(Cl)c2)c1Cl	-70*
CCCCOC(=O)Nc1ccc2c(C)cc(=O)oc2c1	-145*
CCCc1nn(C)c(C(=O)Nc2ccc(Cl)cc2)c1Cl	-79*
Cc1ccc(C(=O)c2coc3c2C(=O)C(=O)c2ccccc2-3)cc1	-90*
Cc1ccccc1-n1c(C)cc(/C=C(\C#N)C(=O)NCC2CCCO2)c1C (stereo not drawn)	-94*
O=C(Nc1cnn(Cc2ccccc2)c1)c1nc2ncccn2n1	-66*
Nc1c(C(=O)N2CCOCC2)sc2nc3c(cc12)CCCC3	76
CCCN1Cc2cccc(C(=O)Nc3ccc(-c4nc5ccccc5[nH]4)cc3)c2C1=O	-62*
SMILES	aSyn 5UTR act
CCCCNC(=O)CCC(=O)Nc1ccc2nc(N3CCCCC3)cc(C)c2c1	-141*
Cc1nc2cc(Nc3nnc(-c4ccccc4)c4ccccc34)ccc2n1C	-110*
COc1ccc2oc(=Nc3cc(F)ccc3F)c(C(N)=O)cc2c1	-176*
CN(C)C(=S)Nc1ccc2ccccc2c1	-67*
COc1ccc(/C=N/Nc2ccccn2)cc1O	-145*
CSc1nsc(SCC(=O)Nc2nc3ccccc3s2)n1	-71*
O=C(NNC(=S)Nc1ccc(Cl)cc1)c1ccccc1	-87*
O=[N+]([O-])c1cccc(-c2nnn(C34CC5CC(CC(C5)C3)C4)n2)c1	-82*
c1ccc(Oc2cc(-n3cccn3)ncn2)cc1	-140*
COc1cc(CN2CCCCC2)ccc1OCc1ccccc1	-65*
Cc1oc(/N=C/c2ccc3c(c2)OCO3)c(C#N)c1C	-74*
CC(=O)Nc1nc(C)c(-c2csc(Nc3cccc([N+](=O)[O-])c3)n2)s1	67
Cc1cccc(N=CC=C2OC(C)(C)C(C)(C)O2)c1	-81*
COc1cc(/C=C2\SC(=S)N(Nc3ccccc3)C2=O)ccc1O	-145*
Cc1cc(/C=c2/sc3nc4ccccc4n3c2=O)c(C)n1-c1ccccn1	88
Clc1ccsc1-c1csc(-c2cccnc2)n1	-85*
O=C(Nc1ccon1)c1ccc(OC2CCCC2)cc1	-102*
O=c1oc2ccccc2cc1-c1nc2c(s1)CCCC2	44
Nc1nc(CSC(=S)N2CCOCC2)nc(Nc2ccc(F)cc2)n1	-70*
CC(C)Cc1ccc(/C=C/C(=O)N2CCCCC2)cc1	-121*
c1ccc(Cc2nc(-c3ccccn3)no2)cc1	-98*
Cc1cccc2c1-c1sc(C(=O)N3CCCCC3)cc1CO2	-100*
Fc1ccc(-c2nc(-c3cccs3)no2)cc1	-134*
O=C(NCc1cccnc1)/C(=C\c1ccc(-c2ccc(Br)cc2)o1)S(=O)(=O)c1ccccc1	-138*
